Experiment [1] in a line: NCI Yeast Anticancer Drug Screen. Data for the rad50 strain (AID 155).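 Further: 0% = growth of vehicle-only cultures of the same strain.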 Conditions: S. cerevisiae rad50 strain growth inhibition, stronger effect = higher value. The procedure, abridged:
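Inhibition values express reduced yeast growth in compound-treated cultures relative to vehicle-treated controls.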

The nature of experiment [2]: NCI Yeast Anticancer Drug Screen. Data for the mec2-1 strain (AID 157). To be noted: S. cerevisiae mec2-1 strain, stronger effect = higher value. The procedure, abridged:
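Readout is yeast growth inhibition, normalised to vehicle-treated controls, in the mec2-1 strain exposed to compound.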

Experiment [3] is described as follows: NCI Yeast Anticancer Drug Screen. Data for the sgs1 mgt1 strain (AID 161).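 Further: 0% = growth of cultures given vehicle only.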 To be noted: S. cerevisiae sgs1 mgt1 strain, stronger effect = higher value. The procedure, abridged: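 Growth of a repair-deficient yeast mutant was monitored after compound treatment and expressed as inhibition relative to vehicle-treated cultures.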
Experiment [4] can be described thus: NCI Yeast Anticancer Drug Screen. Data for the cln2 rad14 strain (AID 165).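 Further: 0% = growth equal to vehicle treated cultures.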 Conditions: S. cerevisiae cln2 rad14 strain, stronger effect = higher value. In a few lines:
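Relative to vehicle controls, growth inhibition of compound-treated cln2 rad14 yeast was recorded.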

Experiment [5] can be described thus: NCI Yeast Anticancer Drug Screen. Data for the bub3 strain (AID 167). To be noted: S. cerevisiae bub3 mutant strain, stronger effect = higher value. The procedure, abridged: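 Steps: expose the mutant yeast strain to compound; grow alongside vehicle-treated cultures; measure growth; express inhibition against the vehicle cultures.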
A short description of experiment [6]: NCI Yeast Anticancer Drug Screen. Data for the mlh1 rad18 strain (AID 175). To be noted: S. cerevisiae mlh1 rad18 strain growth inhibition, stronger effect = higher value. The procedure, abridged: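 Test agents were incubated with a yeast strain of defined genotype (DNA damage repair defect). Inhibition of growth was derived by comparison with vehicle-exposed cultures.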

The mark [7] stands for this setting: at 5.0 µM (retest, dose inferred, filed as 0.5).
Where [8] appears, read: at 50.0 µM (retest, dose inferred, filed as 5.0).

About 79,000 compounds went through this panel and 15% of them were active in at least one assay; those are over-represented in the sample as a whole. Values without a mark were called inactive. Activity calls are given as the source filed them. No stated cut-off is given here; in the data, active means growth inhibition above about 70%; inactive means the rest.

With `COc1ccc2cc(CNCCCCCCCCNCc3ccc4cc(OC)ccc4c3)ccc2c1`, the growth inhibition in experiment [1] (setting [7]) is 22%; in experiment [1] (setting [8]), 99% (active); in experiment [1] (at 50.0 µM), 97.7% (active); in experiment [2] (setting [7]), 6%; in experiment [2] (setting [8]), 100% (active); in experiment [2] (at 50.0 µM) it was 97.2% (active). Moreover, the growth inhibition in experiment [3] (setting [7]) is 19%; in experiment [3] (setting [8]) it was 99% (active); in experiment [3] (at 50.0 µM) it was 95.1% (active); in experiment [4] (setting [7]) it was 9%; in experiment [4] (setting [8]), 99% (active); in experiment [4] (at 50.0 µM) it was 94.5% (active).
As to `CCCCCOC(=O)C1C(=O)CC(c2ccccc2)C1c1ccccc1` (stereo not drawn), the growth inhibition is 1% in experiment [1] (setting [7]); 79% (active) in experiment [1] (setting [8]); 92.2% (active) in experiment [1] (at 50.0 µM); -1% in experiment [2] (setting [7]); 63% in experiment [2] (setting [8]); 16.6% in experiment [2] (at 50.0 µM). Moreover, the growth inhibition in experiment [3] (setting [7]) was -4%; in experiment [3] (setting [8]), 67%; in experiment [3] (at 50.0 µM) it was 56.1%; in experiment [4] (setting [7]) it was 0%; in experiment [4] (setting [8]), 76% (active); in experiment [4] (at 50.0 µM) it was 63.9%. Moreover, the growth inhibition in experiment [5] (setting [7]) is -5%; in experiment [5] (setting [8]) it was 72% (active); in experiment [5] (at 50.0 µM), 45.5%; in experiment [6] (setting [7]), 0%; in experiment [6] (setting [8]), 85% (active); in experiment [6] (at 50.0 µM) it was 68.6%.
For `O=c1oc2ccccc2c(O)c1/C=N/C(=S)Nc1ccccc1`, the growth inhibition in experiment [1] (setting [7]) is 13%; in experiment [1] (setting [8]), 93% (active); in experiment [1] (at 50.0 µM) it was 71% (active); in experiment [2] (setting [7]), -3%; in experiment [2] (setting [8]) it was 87% (active); in experiment [2] (at 50.0 µM), 34.5%. Further, the growth inhibition is 6% in experiment [3] (setting [7]); 88% (active) in experiment [3] (setting [8]); 18.5% in experiment [3] (at 50.0 µM); 0% in experiment [4] (setting [7]); 32% in experiment [4] (setting [8]); 20.8% in experiment [4] (at 50.0 µM). The results for the growth inhibition in experiment [5] (setting [7]), in experiment [5] (setting [8]) and in experiment [5] (at 50.0 µM) were 12%, 92% (active) and 46.9%, respectively.
Take `CCN1CCC(O)(/C=C/c2cccc(C)c2)C(C(=O)/C=C/c2cccc(C)c2)C1` (stereo not drawn): the growth inhibition was 42% in experiment [1] (setting [7]); 96% (active) in experiment [1] (setting [8]); 91% (active) in experiment [1] (at 50.0 µM); 41% in experiment [2] (setting [7]); 98% (active) in experiment [2] (setting [8]); 93% (active) in experiment [2] (at 50.0 µM). For the same compound, the growth inhibition in experiment [3] (setting [7]) is 95% (active); in experiment [3] (setting [8]), 92% (active); in experiment [3] (at 50.0 µM), 90.8% (active); in experiment [4] (setting [7]), 91% (active); in experiment [4] (setting [8]), 93% (active); in experiment [4] (at 50.0 µM) it was 90.2% (active). For the same compound, the growth inhibition in experiment [5] (setting [7]) is 95% (active); in experiment [5] (setting [8]), 96% (active); in experiment [5] (at 50.0 µM), 88.2% (active); in experiment [6] (setting [7]) it was 64%; in experiment [6] (setting [8]), 98% (active); in experiment [6] (at 50.0 µM) it was 92.7% (active).
Regarding `CCCC(=O)OCc1cc(=O)n(C)c2c3c4c(cc12)c(C)cc(=O)n4CO3`, the growth inhibition was 86% (active) in experiment [1] (setting [7]); 99% (active) in experiment [1] (setting [8]); 25% in experiment [1] (at 50.0 µM); 58% in experiment [2] (setting [7]); 100% (active) in experiment [2] (setting [8]); -11.2% in experiment [2] (at 50.0 µM). Moreover, the growth inhibition in experiment [3] (setting [7]) was 79% (active); in experiment [3] (setting [8]), 100% (active); in experiment [3] (at 50.0 µM) it was 22.8%; in experiment [4] (setting [7]), 63%; in experiment [4] (setting [8]), 99% (active); in experiment [4] (at 50.0 µM) it was 13.6%. Also, the growth inhibition in experiment [5] (setting [7]) was 84% (active); in experiment [5] (setting [8]) it was 98% (active); in experiment [5] (at 50.0 µM), -11%.
For the compound `CCCC1c2ccc(O)cc2CC1c1ccc(O)cc1` (stereo not drawn), the growth inhibition in experiment [1] (setting [7]) is -1%; in experiment [1] (setting [8]), 99% (active); in experiment [1] (at 50.0 µM) it was 99.2% (active); in experiment [2] (setting [7]), -4%; in experiment [2] (setting [8]), 99% (active); in experiment [2] (at 50.0 µM), 99.4% (active). Also, the growth inhibition in experiment [3] (setting [7]) was -3%; in experiment [3] (setting [8]), 99% (active); in experiment [3] (at 50.0 µM), 99.5% (active); in experiment [4] (setting [7]) it was 11%; in experiment [4] (setting [8]), 99% (active); in experiment [4] (at 50.0 µM), 52.4%. Also, the growth inhibition in experiment [5] (setting [7]) is -1%; in experiment [5] (setting [8]) it was 99% (active); in experiment [5] (at 50.0 µM), 98.7% (active); in experiment [6] (setting [7]) it was 1%; in experiment [6] (setting [8]), 99% (active); in experiment [6] (at 50.0 µM) it was 98.5% (active).
For `COc1ccc(N=Nc2ccc3oc(=O)c(C(=O)Nc4ccc(OC)cc4)cc3c2)cc1`, the growth inhibition in experiment [1] (setting [7]) was 24%; in experiment [1] (setting [8]), 97% (active); in experiment [1] (at 50.0 µM) it was 94.8% (active); in experiment [2] (setting [7]) it was 14%; in experiment [2] (setting [8]), 97% (active); in experiment [2] (at 50.0 µM), 95.3% (active). The growth inhibition is 14% in experiment [3] (setting [7]); 98% (active) in experiment [3] (setting [8]); 95.5% (active) in experiment [3] (at 50.0 µM); 26% in experiment [4] (setting [7]); 94% (active) in experiment [4] (setting [8]); 94.3% (active) in experiment [4] (at 50.0 µM). Moreover, the growth inhibition is -25% in experiment [5] (setting [7]); 92% (active) in experiment [5] (setting [8]); 95.3% (active) in experiment [5] (at 50.0 µM); 36% in experiment [6] (setting [7]); 97% (active) in experiment [6] (setting [8]); 95.1% (active) in experiment [6] (at 50.0 µM).
Turning to `O=C1N(Cc2ccccc2)CC1(c1ccccc1)C1CCCCC1O` (stereo not drawn), the growth inhibition in experiment [1] (setting [7]) was -1%; in experiment [1] (setting [8]) it was 96% (active); in experiment [1] (at 50.0 µM) it was -18.1%; in experiment [2] (setting [7]) it was -5%; in experiment [2] (setting [8]), 49%; in experiment [2] (at 50.0 µM) it was 7.8%. The growth inhibition is -3% in experiment [3] (setting [7]); 82% (active) in experiment [3] (setting [8]); 35.5% in experiment [3] (at 50.0 µM); -8% in experiment [4] (setting [7]); 84% (active) in experiment [4] (setting [8]); 6.9% in experiment [4] (at 50.0 µM). Further, the growth inhibition in experiment [5] (setting [7]) was -2%; in experiment [5] (setting [8]), 93% (active); in experiment [5] (at 50.0 µM), 65.6%.
Turning to `CC=CCOc1cc(NC(=S)OC(C)C)ccc1Cl` (mixture of isomers), the growth inhibition is 28% in experiment [1] (setting [7]); 94% (active) in experiment [1] (setting [8]); 79.2% (active) in experiment [1] (at 50.0 µM); 18% in experiment [2] (setting [7]); 97% (active) in experiment [2] (setting [8]); 89.2% (active) in experiment [2] (at 50.0 µM). In addition, the growth inhibition in experiment [3] (setting [7]) was 31%; in experiment [3] (setting [8]), 92% (active); in experiment [3] (at 50.0 µM), 88.4% (active); in experiment [4] (setting [7]), 22%; in experiment [4] (setting [8]), 96% (active); in experiment [4] (at 50.0 µM) it was 90% (active). Moreover, the growth inhibition in experiment [5] (setting [7]) was 27%; in experiment [5] (setting [8]), 97% (active); in experiment [5] (at 50.0 µM), 89.7% (active); in experiment [6] (setting [7]), 25%; in experiment [6] (setting [8]), 96% (active); in experiment [6] (at 50.0 µM) it was 85.8% (active).
Consider `O=C1CC(c2ccccc2)c2c(ccc3ccccc23)O1` (stereo not drawn), for which the growth inhibition in experiment [1] (setting [7]) is -1%; in experiment [1] (setting [8]), 90% (active); in experiment [1] (at 50.0 µM), 87% (active); in experiment [2] (setting [7]), 1%; in experiment [2] (setting [8]), 86% (active); in experiment [2] (at 50.0 µM) it was 62.2%. Moreover, the growth inhibition in experiment [3] (setting [7]) is -1%; in experiment [3] (setting [8]), 86% (active); in experiment [3] (at 50.0 µM), 75.2% (active); in experiment [4] (setting [7]), 6%; in experiment [4] (setting [8]), 77% (active); in experiment [4] (at 50.0 µM), 45.5%. Further, the growth inhibition in experiment [5] (setting [7]) was 6%; in experiment [5] (setting [8]) it was 86% (active); in experiment [5] (at 50.0 µM), 72% (active); in experiment [6] (setting [7]), -1%; in experiment [6] (setting [8]), 88% (active); in experiment [6] (at 50.0 µM), 72.8% (active).
For the compound `O=C1CCCC/C1=C\c1ccc(Br)cc1`, the growth inhibition in experiment [1] (setting [7]) was 1%; in experiment [1] (setting [8]), 96% (active); in experiment [1] (at 50.0 µM), 80.2% (active); in experiment [2] (setting [7]), -21%; in experiment [2] (setting [8]), 99% (active); in experiment [2] (at 50.0 µM) it was 86.7% (active). Further, the growth inhibition in experiment [3] (setting [7]) was -28%; in experiment [3] (setting [8]), 99% (active); in experiment [3] (at 50.0 µM) it was 90.7% (active); in experiment [4] (setting [7]), 9%; in experiment [4] (setting [8]), 95% (active); in experiment [4] (at 50.0 µM), 88.3% (active). Also, the growth inhibition in experiment [5] (setting [7]) was -55%; in experiment [5] (setting [8]), 99% (active); in experiment [5] (at 50.0 µM), 89.4% (active); in experiment [6] (setting [7]), -17%; in experiment [6] (setting [8]), 99% (active); in experiment [6] (at 50.0 µM) it was 92.7% (active).

Values taken from PubChem BioAssay (NCI).
